Data published in PubChem BioAssay (EPA / NIEHS).
Calls of active or inactive are those of the source. How the source made its calls: active means hit-call score of the fitted dose curve at least 0.9, where 1 is the maximum; inactive means score below 0.9.

Experiments:
Details in all cases: mRNA level, 48 h; actives raise or lower the signal
[1] = read-out: ABC Transporter (ABCB11), ABCB11 (gene 8647); experiment: LTEA_HepaRG_ABCB11: Life Technologies and Expression Analysis (LTEA) Assay for ABC Transporter (ABCB11) using HepaRG (AID 2283463)
Outline: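 HepaRG, 48 h exposure, 8-pt half-log CRC top 100 uM, 0.5% DMSO vehicle, duplicates. Readout: TaqMan qRT-PCR of ABCB11 mRNA, housekeeping-normalized (ACTB/GAPDH/POLR2A). Bidirectional fit vs DMSO baseline.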

[2] = read-out: ABC Transporter (ABCC2), ABCC2 (gene 1244); experiment: LTEA_HepaRG_ABCC2: Life Technologies and Expression Analysis (LTEA) Assay for ABC Transporter (ABCC2) using HepaRG (AID 2283464)
Outline: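 HepaRG, 48 h post-plating; serum-free induction medium; cpd 8-pt, 100 uM top, half-log, 0.5% DMSO, duplicate, 48 h. Readout: ABCC2 mRNA by qRT-PCR, norm. ACTB/GAPDH/POLR2A. Bidirectional fit vs DMSO baseline.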

[3] = read-out: Broad substrate specificity ATP-binding cassette transporter ABCG2 (Homo sapiens) (UniProt Q9UNQ0); experiment: LTEA_HepaRG_ABCG2: Life Technologies and Expression Analysis (LTEA) Assay for ABC Transporter (ABCG2) using HepaRG (AID 2283465)
Outline: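 HepaRG, 48 h exposure, 8-pt half-log series from 100 uM, 0.5% DMSO vehicle, duplicates. Readout: ABCG2 transcript by qRT-PCR (Fluidigm array), housekeeping-normalized; bidirectional curve fit relative to DMSO baseline.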

[4] = read-out: ATP-citrate lyase (ACLY), ACLY (gene 47); experiment: LTEA_HepaRG_ACLY: Life Technologies and Expression Analysis (LTEA) Assay for ATP-citrate lyase (ACLY) using HepaRG (AID 2283466)
Outline: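 qRT-PCR readout of ACLY transcript after 48 h chemical treatment of HepaRG cells; expression normalized to three housekeeping genes. Eight-point half-log series, highest 100 uM, 0.5% DMSO vehicle. Gain or loss fitted against DMSO baseline.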

[5] = read-out: Peroxisomal acyl-coenzyme A oxidase 1 (ACOX1) gene, ACOX1 (gene 51); experiment: LTEA_HepaRG_ACOX1: Life Technologies and Expression Analysis (LTEA) Assay for Peroxisomal acyl-coenzyme A oxidase 1 (ACOX1) gene using HepaRG (AID 2283467)
Outline: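 HepaRG, 48 h chemical exposure, 8-pt half-log series from 100 uM top, 0.5% DMSO vehicle, duplicates. Readout: ACOX1 mRNA by Fluidigm qRT-PCR, housekeeping-normalized; bidirectional fit vs DMSO baseline.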

[6] = read-out: Alkaline Phosphatase, Placental (ALPP) gene, ALPP (gene 250); experiment: LTEA_HepaRG_ALPP: Life Technologies and Expression Analysis (LTEA) Assay for Alkaline Phosphatase, Placental (ALPP) gene using HepaRG (AID 2283468)
Outline: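 HepaRG, 48 h plating then 48 h dosing, serum-free induction medium, 0.5% DMSO. 8 conc, half-log, max 100 uM, duplicates. Endpoint: ALPP transcript by qRT-PCR, housekeeping-normalized; gain or loss fitted vs DMSO.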

[7] = read-out: Bcl-2 (BAD) gene, BAD (gene 572); experiment: LTEA_HepaRG_BAD: Life Technologies and Expression Analysis (LTEA) Assay for Bcl-2 (BAD) gene using HepaRG (AID 2283469)
Outline: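 HepaRG, 48 h exposure, 8-pt half-log curve from 100 uM in 0.5% DMSO, duplicates. Readout: TaqMan qRT-PCR for BAD mRNA, housekeeping-normalised (ACTB/GAPDH/POLR2A); gain or loss fitted against DMSO baseline.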

[8] = read-out: Bcl-2 (BAX) gene, BAX (gene 581); experiment: LTEA_HepaRG_BAX: Life Technologies and Expression Analysis (LTEA) Assay for Bcl-2 (BAX) gene using HepaRG (AID 2283470)
Outline: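 Gene expression measured by Fluidigm qRT-PCR with three housekeeping genes for normalisation. HepaRG cells, plated 48 h beforehand, treated 48 h at up to 100 uM (8-point, half-log) in 0.5% DMSO. Bidirectional fitting versus DMSO.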

[9] = read-out: adenosine kinase (ADK) gene, ADK (gene 132); experiment: LTEA_HepaRG_ADK: Life Technologies and Expression Analysis (LTEA) Assay for adenosine kinase (ADK) gene using HepaRG (AID 2283471)
Outline: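 Following 48 h exposure of HepaRG cells in 0.5% DMSO (top concentration 100 uM, duplicate wells), ADK mRNA induction or suppression was measured by qRT-PCR, normalised to ACTB/GAPDH/POLR2A, and fitted bidirectionally relative to vehicle.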

[10] = read-out: Alpha-fetoprotein (AFP) gene, AFP (gene 174); experiment: LTEA_HepaRG_AFP: Life Technologies and Expression Analysis (LTEA) Assay for Alpha-fetoprotein (AFP) gene using HepaRG (AID 2283472)
Outline: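 AFP transcript measured by TaqMan qRT-PCR with three housekeeping genes for normalization, after 48 h chemical treatment of HepaRG cells (top 100 uM, half-log steps, 0.5% DMSO). Gain or loss fitted against vehicle.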

[11] = read-out: Apoptosis regulator Bcl-2 (Homo sapiens) (UniProt P10415); experiment: LTEA_HepaRG_BCL2: Life Technologies and Expression Analysis (LTEA) Assay for Bcl-2 gene using HepaRG (AID 2283475)
Outline: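 qRT-PCR of BCL2 transcript, normalized to three housekeeping genes (ACTB, GAPDH, POLR2A), after 48 h chemical exposure of HepaRG cells; concentrations top 100 uM with half-log dilutions, 0.5% DMSO vehicle, duplicates; changes up or down fitted relative to vehicle.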

[12] = read-out: Bcl-2 (BID) gene, BID (gene 637); experiment: LTEA_HepaRG_BID: Life Technologies and Expression Analysis (LTEA) Assay for Bcl-2 (BID) gene using HepaRG (AID 2283476)
Outline: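 Duplicate 48 h treatments of HepaRG cells in serum-free induction medium spanned 100 uM downward in half-log steps, 0.5% DMSO. Transcript change quantified by qRT-PCR against three housekeeping genes, fitted up or down versus DMSO.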

Caspase-3 (Homo sapiens) = Caspase-3 (Homo sapiens) (UniProt P42574); experiment: LTEA_HepaRG_CASP3: Life Technologies and Expression Analysis (LTEA) Assay for cysteine-aspartic acid protease (CASP3) using HepaRG (AID 2283477)
Outline: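 Read-out is CASP3 mRNA level by TaqMan qRT-PCR in human HepaRG cells after 48 h chemical exposure. Eight half-log concentrations topping at 100 uM were tested in 0.5% DMSO; gain or loss was fitted relative to DMSO.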

[13] = read-out: Cytochrome P450 (CYP24A1), CYP24A1 (gene 1591); experiment: LTEA_HepaRG_CYP24A1: Life Technologies and Expression Analysis (LTEA) Assay for Cytochrome P450 (CYP24A1) using HepaRG (AID 2283478)
Outline: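 HepaRG, 48 h chemical exposure, 8-pt half-log CRC from 100 uM, 0.5% DMSO vehicle, duplicates. Endpoint: CYP24A1 mRNA by Fluidigm TaqMan qRT-PCR, normalized ACTB/GAPDH/POLR2A; gain/loss fit vs DMSO.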

[14] = read-out: Cytochrome P450 (CYP1A2), CYP1A2 (gene 1544); experiment: LTEA_HepaRG_CYP1A2: Life Technologies and Expression Analysis (LTEA) Assay for Cytochrome P450 (CYP1A2) using HepaRG (AID 2283479)
Outline: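 CYP1A2 transcript induction or loss, quantified by Fluidigm qRT-PCR against three housekeeping genes, was fitted bidirectionally against 0.5% DMSO controls. Human HepaRG cells received eight half-log concentrations from 100 uM over 48 h.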

[15] = read-out: Cytochrome P450 (CYP2B6), CYP2B6 (gene 1555); experiment: LTEA_HepaRG_CYP2B6: Life Technologies and Expression Analysis (LTEA) Assay for Cytochrome P450 (CYP2B6) using HepaRG (AID 2283481)
Outline: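 HepaRG cells plated 48 h, switched to serum-free induction medium, then dosed 48 h (8 points, half-log from 100 uM, 0.5% DMSO). RNA isolated; CYP2B6 expression measured by qRT-PCR; gain or loss fitted relative to DMSO.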

[16] = read-out: Cytochrome P450 2C19 (Homo sapiens) (UniProt P33261); experiment: LTEA_HepaRG_CYP2C19: Life Technologies and Expression Analysis (LTEA) Assay for CYP2C19 using HepaRG (AID 2283482)
Outline: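 Transcript levels of CYP2C19 were quantified by qRT-PCR after HepaRG cells were treated for 48 hours with test chemicals up to 100 uM (eight half-log concentrations, 0.5% DMSO vehicle). Gain or loss of signal was fitted relative to DMSO.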

[17] = read-out: Apolipoprotein A-V (APOA5) gene, APOA5 (gene 116519); experiment: LTEA_HepaRG_APOA5: Life Technologies and Expression Analysis (LTEA) Assay for Apolipoprotein A-V (APOA5) gene using HepaRG (AID 2283474)
Outline: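 Readout is APOA5 transcript level by qRT-PCR on Fluidigm dynamic arrays, normalized to three housekeeping genes. HepaRG cultures received chemicals for 48 h at up to 100 uM (half-log steps, 0.5% DMSO), with gain or loss scored relative to DMSO.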

BCL2L11 (gene 10018) = experiment: LTEA_HepaRG_BCL2L11: Life Technologies and Expression Analysis (LTEA) Assay for Bcl-2 (BCL2L11) gene using HepaRG (AID 2283473)
Outline: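 Read-out is BCL2L11 transcript level by qRT-PCR, normalized to three housekeeping genes and fitted bidirectionally against 0.5% DMSO vehicle. HepaRG cells received chemicals for 48 h in serum-free induction medium, 100 uM down in half-log dilutions.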

Measured: AC50

Chain of Cytochrome P450 2C19 (Homo sapiens) (P33261 whole entry, looked up): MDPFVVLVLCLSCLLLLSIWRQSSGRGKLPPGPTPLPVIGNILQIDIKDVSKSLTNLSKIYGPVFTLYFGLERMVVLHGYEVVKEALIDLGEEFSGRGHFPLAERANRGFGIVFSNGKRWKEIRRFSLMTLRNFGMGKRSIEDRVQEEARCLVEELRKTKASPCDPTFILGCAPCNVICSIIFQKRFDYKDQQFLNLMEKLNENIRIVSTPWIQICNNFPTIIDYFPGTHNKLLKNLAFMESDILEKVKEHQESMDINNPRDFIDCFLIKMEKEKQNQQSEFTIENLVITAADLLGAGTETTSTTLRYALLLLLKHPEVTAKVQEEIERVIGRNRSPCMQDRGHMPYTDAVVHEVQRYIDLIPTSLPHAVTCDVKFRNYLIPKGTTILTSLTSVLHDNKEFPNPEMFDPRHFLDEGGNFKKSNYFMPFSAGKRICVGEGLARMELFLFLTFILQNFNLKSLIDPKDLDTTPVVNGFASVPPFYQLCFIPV
Chain of Apoptosis regulator Bcl-2 (Homo sapiens) (P10415 whole entry, looked up): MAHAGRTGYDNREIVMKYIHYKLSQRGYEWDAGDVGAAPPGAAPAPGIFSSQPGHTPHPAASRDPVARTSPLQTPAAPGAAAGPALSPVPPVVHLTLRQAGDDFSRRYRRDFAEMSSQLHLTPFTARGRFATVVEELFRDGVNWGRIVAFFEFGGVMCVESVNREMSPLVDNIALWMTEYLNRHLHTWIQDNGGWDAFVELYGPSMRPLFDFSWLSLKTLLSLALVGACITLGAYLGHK
Chain of Broad substrate specificity ATP-binding cassette transporter ABCG2 (Homo sapiens) (Q9UNQ0 whole entry, looked up): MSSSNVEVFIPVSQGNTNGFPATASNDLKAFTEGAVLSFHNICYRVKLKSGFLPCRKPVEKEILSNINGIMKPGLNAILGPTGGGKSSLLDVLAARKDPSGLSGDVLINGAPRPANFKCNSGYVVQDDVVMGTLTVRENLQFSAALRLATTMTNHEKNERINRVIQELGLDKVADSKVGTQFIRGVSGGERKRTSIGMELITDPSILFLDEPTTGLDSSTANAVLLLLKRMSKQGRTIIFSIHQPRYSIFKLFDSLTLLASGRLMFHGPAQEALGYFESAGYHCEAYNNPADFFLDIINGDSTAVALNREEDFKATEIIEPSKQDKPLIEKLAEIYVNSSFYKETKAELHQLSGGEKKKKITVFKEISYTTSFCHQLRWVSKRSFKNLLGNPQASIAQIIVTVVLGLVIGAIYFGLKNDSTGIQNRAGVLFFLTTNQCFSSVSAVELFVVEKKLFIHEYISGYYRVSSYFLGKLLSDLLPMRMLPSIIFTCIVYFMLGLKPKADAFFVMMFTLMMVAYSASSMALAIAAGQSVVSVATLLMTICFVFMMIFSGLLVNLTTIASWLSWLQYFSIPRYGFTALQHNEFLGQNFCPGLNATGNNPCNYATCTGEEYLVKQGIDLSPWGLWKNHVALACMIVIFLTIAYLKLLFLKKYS
Chain of Caspase-3 (Homo sapiens) (P42574 whole entry, looked up): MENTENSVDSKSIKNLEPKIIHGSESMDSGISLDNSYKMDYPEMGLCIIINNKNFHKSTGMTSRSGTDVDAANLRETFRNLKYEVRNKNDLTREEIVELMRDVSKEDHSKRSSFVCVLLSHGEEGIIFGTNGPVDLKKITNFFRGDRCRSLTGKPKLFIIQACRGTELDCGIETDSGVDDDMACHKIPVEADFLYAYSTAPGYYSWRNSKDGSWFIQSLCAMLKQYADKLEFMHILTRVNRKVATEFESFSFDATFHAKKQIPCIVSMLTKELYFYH

Oc1ccccc1-c1ccccc1
inactive: [1] | [2] | [3] | [4] | [5] | [6] | [7] | [8] | [9] | [10] | [11] | [12] | Caspase-3 (Homo sapiens) | [13] | [14] | [15] | [16]

CCOC(=O)CC(SP(=S)(OC)OC)C(=O)OCC (stereo not drawn)
active: [14] 13.8 µM | [15] 50 µM
inactive: [1] | [2] | [3] | [4] | [5] | [6] | [7] | [8] | [9] | [10] | [11] | [12] | Caspase-3 (Homo sapiens) | [13] | [16]

CCCCNC(=O)n1c(NC(=O)OC)nc2ccccc21
inactive: [1] | [2] | [3] | [5] | [6] | [7] | [8] | [9] | [10] | [17] | [11] | [12] | Caspase-3 (Homo sapiens) | [13] | [15] | [16]
active: [14] 20.7 µM

CNC(=S)S
inactive: [1] | [2] | [3] | [5] | [6] | [7] | [8] | [9] | [10] | [17] | [11] | [12] | Caspase-3 (Homo sapiens) | [13] | [16]
active: [14] 50 µM | [15] 29.7 µM

CS/C(C)=N/OC(=O)N(C)SN(C)C(=O)O/N=C(\C)SC
inactive: [2] | [3] | [4] | [5] | [6] | [7] | [8] | [9] | [10] | [11] | [12] | Caspase-3 (Homo sapiens) | [13] | [14] | [15] | [16]
active: [1] 33.6 µM

COC(=O)C(C)Oc1ccc(Oc2ccc(Cl)cc2Cl)cc1 (stereo not drawn)
inactive: [2] | [3] | [6] | [7] | [8] | [9] | BCL2L11 (gene 10018) | [17] | [12] | Caspase-3 (Homo sapiens) | [13] | [14] | [15]
active: [1] 45.7 µM | [5] 21.7 µM | [10] 79.6 µM | [11] 50 µM | [16] 29.4 µM
